Laboratory results taken from the antibiotic and cytotoxicity screens of Wong et al. (2023).
Among all 39,000 compounds or so, about 3,300 (8.5%) were called active. Shown is part of a subset that was picked to be rich in actives.

What follows are compounds tested on HepG2 (assay: cytotoxicity call (relative viability < 0.9)). Details: 10 µM.

Structure (SMILES)	cytotoxicity call
Cc1noc(C)c1NC(=O)N(C)C[C@@H]1Oc2ccc(NC(=O)Nc3ccc(C(F)(F)F)cc3)cc2CC(=O)N([C@H](C)CO)C[C@H]1C	inactive
CCCNC(=O)C[C@@H]1CC[C@H]2[C@H](COc3ccc(NC(=O)c4ccc5c(c4)OCO5)cc3C(=O)N2C)O1	inactive
Cl.Nc1ccn(C2OC(CO)C(O)C2(F)F)c(=O)n1 (configuration not stated)	active
CN1C(=O)[C@@H](O)N(c2ccccc2)C1=O	inactive
COc1ccc(NC(=O)Nc2cccc3c2O[C@H](CN(C)Cc2ccc(Cl)c(Cl)c2)[C@H](C)CN([C@@H](C)CO)C3=O)cc1	inactive
C[C@H](CO)N1C[C@H](C)[C@@H](CN(C)S(=O)(=O)c2ccc(Cl)cc2)Oc2ccc(NC(=O)CCCN(C)C)cc2CC1=O	inactive
C[C@H](CO)N1C[C@H](C)[C@H](CN(C)C(=O)Nc2ccc(N3CCCCC3)cc2)OCc2cnnn2CCCC1=O	inactive
CCc1nc2ccc(C(=O)Nc3cc(-c4ccccc4)ccc3OC)cn2c1N(C)CCCc1ccccc1	inactive
O=C(O)COc1nn(Cc2ccccc2)c2ccccc12	inactive
C[C@@H]1CN([C@H](C)CO)C(=O)c2c(c3ccccc3n2C)-c2ccccc2CO[C@H]1CN(C)C(=O)c1cc(Cl)cc(Cl)c1	inactive
Cc1ccc(S(=O)(=O)N(C)C[C@H]2Oc3ccc(NC(=O)Nc4ccc(C(F)(F)F)cc4)cc3C(=O)N([C@H](C)CO)C[C@@H]2C)cc1	inactive
COc1ccc(NC(=O)Nc2cccc3c2O[C@@H](CN(C)Cc2ccc(Cl)c(Cl)c2)[C@H](C)CN([C@@H](C)CO)C3=O)cc1	inactive
O=C(C[C@@H]1CC=CCC[C@@H](Cc2ccc(F)cc2)C(=O)OC[C@@H](Cc2c[nH]c3ccccc23)NC1=O)N[C@H](CO)Cc1ccccc1	active
COc1ccc(-c2cnc3c(c2)C(=O)N([C@@H](C)CO)C[C@@H](C)[C@H](CN(C)C(=O)C2CCOCC2)O3)cc1	inactive
COc1ccc(-c2cnc3c(c2)C(=O)N([C@H](C)CO)C[C@@H](C)[C@H](CN(C)C(=O)C2CCOCC2)O3)cc1	inactive
C[C@@H]1CN([C@@H](C)CO)C(=O)Cc2cc(NC(=O)Cn3cnnn3)ccc2O[C@H]1CN(C)S(=O)(=O)c1ccccc1	inactive
C[C@H]1CCCCO[C@H](CN(C)Cc2ccc3c(c2)OCO3)[C@@H](C)CN([C@@H](C)CO)C(=O)c2cc(NC(=O)Nc3ccc(C(F)(F)F)cc3)ccc2O1	active
C[C@@H]1CCCCO[C@H](CN(C)Cc2ccncc2)[C@@H](C)CN([C@@H](C)CO)C(=O)c2cc(NC(=O)CCC(F)(F)F)ccc2O1	inactive
COc1ccc(CN(C)C[C@H]2OCCCC[C@@H](C)Oc3ccc(NC(=O)c4ccncc4)cc3C(=O)N([C@@H](C)CO)C[C@@H]2C)cc1	inactive
CCC1C(=O)OCC1Cc1cncn1C.O=[N+]([O-])O (configuration not stated)	inactive
CCC(=O)Nc1cccc([C@@H](CCc2ccc(OC)c(OC)c2)OC(=O)[C@@H]2CCCCN2C(=O)C(=O)C(C)(C)CC)c1	inactive

Structure (SMILES)	cytotoxicity call
CC[C@H](C)n1ncn(-c2ccc(N3CCN(c4ccc(OC[C@H]5CO[C@](Cn6cncn6)(c6ccc(Cl)cc6Cl)O5)cc4)CC3)cc2)c1=O	inactive
C[C@H](CO)N1C[C@H](C)[C@H](CN(C)Cc2ccc(Cl)c(Cl)c2)Oc2c(NC(=O)Nc3ccc(F)cc3)cccc2C1=O	inactive
C[C@H]1CCCCO[C@H](CN(C)S(=O)(=O)c2ccc(Cl)cc2)[C@@H](C)CN([C@@H](C)CO)C(=O)c2cc(NC(=O)Nc3cccc4ccccc34)ccc2O1	inactive
C[C@H]1CCCCO[C@H](CN(C)Cc2ccccc2)[C@@H](C)CN([C@@H](C)CO)C(=O)c2cc(NC(=O)NC3CCCCC3)ccc2O1	active
C[C@@H]1CCCCO[C@H](CN(C)C(=O)Cc2ccccc2)[C@H](C)CN([C@H](C)CO)C(=O)c2cc(NC(=O)Nc3ccc(F)cc3)ccc2O1	inactive
Cc1ccc(S(=O)(=O)N(C)C[C@H]2Oc3ccc(NC(=O)Nc4ccc(C(F)(F)F)cc4)cc3C(=O)N([C@H](C)CO)C[C@H]2C)cc1	active
C/C=C/c1ccc(OC)cc1	inactive
CO[C@@H]1CN(C)C(=O)c2ccc(NC(=O)Nc3ccccc3F)cc2OC[C@@H](C)N(Cc2ccccc2F)C[C@H]1C	inactive
C[C@@H]1CN([C@H](C)CO)C(=O)Cc2cc(NC(=O)Cn3cnnn3)ccc2O[C@H]1CN(C)C(=O)Nc1ccc2c(c1)OCO2	inactive
CC(C)(CO)Nc1ncnc(N)c1[N+](=O)[O-]	inactive
C[C@H]1CCCCO[C@@H](CN(C)Cc2ccncc2)[C@@H](C)CN([C@@H](C)CO)C(=O)c2cc(NC(=O)Nc3ccc(C(F)(F)F)cc3)ccc2O1	inactive
C[C@@H]1CN([C@H](C)CO)C(=O)c2cc(NC(=O)CCC(F)(F)F)ccc2O[C@@H](C)CCCCO[C@@H]1CN(C)Cc1ccc(Cl)c(Cl)c1	active
C=CCN1C(=O)[C@@]2(O[C@@H](CCn3cc(CCO)nn3)[C@H]([Si](C)(C)c3ccc(OC)cc3)[C@H]2C)c2cc(N3CCC3=O)ccc21	inactive
CC(C)(C)c1ccc(NC(=O)N[C@H]2CCCc3ccccc32)cc1	active
C[C@H](CO)N1C[C@H](C)[C@@H](CN(C)C(=O)C2CCCCC2)Oc2cc(C#Cc3ccncc3)ccc2S1(=O)=O	active
C[C@@H]1CCCCO[C@H](CN(C)C(=O)Cc2ccccc2)[C@@H](C)CN([C@@H](C)CO)C(=O)c2cc(NC(=O)c3ccccc3)ccc2O1	inactive
C[C@@H]1CN([C@H](C)CO)C(=O)c2cc(NC(=O)Cc3cn(C)c4ccccc34)ccc2O[C@H]1CN(C)C(=O)Nc1ccc(C(F)(F)F)cc1	active
C[C@H](CO)N1C[C@H](C)[C@H](CN(C)C(=O)Nc2ccc3c(c2)OCO3)Oc2ccc(NS(C)(=O)=O)cc2CC1=O	inactive
C[C@@H]1CN([C@H](C)CO)C(=O)c2cc(NC(=O)Nc3ccc(F)cc3)ccc2O[C@@H](C)CCCCO[C@@H]1CN(C)Cc1ccccc1	inactive
CCS(=O)(=O)N1C[C@]2(CN(Cc3ccc4c(c3)OCO4)[C@H](CO)c3c2c2ccc(cc2n3C)OC)C1	inactive
COCC(=O)Nc1ccc2c(c1)C(=O)N(C)C[C@@H](OC)[C@@H](C)CN(Cc1ccccc1OC)[C@H](C)CO2	inactive

Structure (SMILES)	cytotoxicity call
Cc1ccc(S[C@]2(C(=O)NC(C)C)CC(=O)N(Cc3cc(C(F)(F)F)cc(C(F)(F)F)c3)[C@@H]2c2ccc(CO)cc2)cc1	inactive
Cc1noc(C)c1NC(=O)N(C)C[C@H]1OCCCC[C@@H](C)Oc2ccc(NC(=O)NC3CCCCC3)cc2C(=O)N([C@H](C)CO)C[C@@H]1C	active
C[C@H](O)C#Cc1cnc2c(c1)C(=O)N([C@H](C)CO)C[C@@H](C)[C@H](CN(C)Cc1cncnc1)O2	inactive
C=C(CO)C(=O)O[C@H]1C[C@@]2(C)OC(=O)/C(=C/C)[C@]2(O)CC[C@@]2(C)CC(=O)[C@]1(C(=C)C(=O)OC)O2	inactive
Oc1ccc(F)c2ccccc12	inactive
C[C@@H]1CN([C@@H](C)CO)C(=O)c2cc(C#CCN(C)C)cnc2O[C@@H]1CN(C)C(=O)Nc1ccccc1F	inactive
Cc1noc(C)c1S(=O)(=O)Nc1ccc2c(c1)C(=O)N([C@H](C)CO)C[C@@H](C)[C@@H](CN(C)S(=O)(=O)c1ccc(Cl)cc1)O2	inactive
CC[C@H](C(=O)O)N1CCCC1	inactive
COc1ccc(NC(=O)N(C)C[C@H]2OCCCC[C@@H](C)Oc3ccc(NS(=O)(=O)c4ccccc4)cc3C(=O)N([C@@H](C)CO)C[C@H]2C)cc1	inactive
COc1ccc(S(=O)(=O)Nc2ccc3c(c2)CC(=O)N([C@@H](C)CO)C[C@@H](C)[C@@H](CN(C)Cc2ccc(C(=O)O)cc2)O3)cc1	inactive
CC(=O)N1[C@H](CO)[C@@H](c2ccccc2)[C@@H]1CNC(=O)CN1CCOCC1	inactive
Nc1ncnc2c1ncn2C1OC(CO)C(O)C1O (configuration not stated)	inactive
C[C@H]1CN([C@@H](C)CO)C(=O)c2cccc(NC(=O)c3ccc(-c4nccs4)cc3)c2O[C@@H]1CN(C)Cc1ccc(C(=O)Nc2ccccc2N)cc1	inactive
COc1ccc(S(=O)(=O)Nc2ccc3c(c2)C(=O)N([C@H](C)CO)C[C@H](C)[C@H](CN(C)Cc2ccc(Cl)c(Cl)c2)O3)cc1	inactive
COc1ccc(NC(=O)Nc2cccc3c2O[C@H](CN(C)S(=O)(=O)c2cn(C)cn2)[C@H](C)CN([C@@H](C)CO)C3=O)cc1	inactive
C=CCC[C@@H](Cc1ccc(F)cc1)C(=O)OC[C@@H](NC(=O)[C@@H](CC=C)CC(=O)N[C@@H](CO)Cc1ccccc1)C(C)(C)C	inactive
C[C@@H]1CCCCO[C@H](CN(C)Cc2ccc3c(c2)OCO3)[C@H](C)CN([C@@H](C)CO)C(=O)c2cc(NS(=O)(=O)c3ccccc3)ccc2O1	active
CCn1nnnc1NCc1cccn1C	inactive
C[C@@H]1CN([C@@H](C)CO)C(=O)Cc2cc(NC(=O)NC3CCCCC3)ccc2O[C@H]1CN(C)C(=O)Nc1cccc2ccccc12	inactive
Cc1ccc(S(=O)(=O)N(C)C[C@H]2OCCCC[C@H](C)Oc3ccc(NC(=O)Nc4cccc5ccccc45)cc3C(=O)N([C@@H](C)CO)C[C@H]2C)cc1	inactive
